# Data: article PMC11006913
# Where a chain is given by its changes, count along the chain named.
# How the values were obtained:
# Experiment in all cases: PBM; 200 nM protein, PBS
# Settings in all cases: dsDNA, one strand shown
# VENTX [1] = target: T1, VENTX (Homo sapiens, UniProt O95231 78-163, R121Q)
# T1 sequence: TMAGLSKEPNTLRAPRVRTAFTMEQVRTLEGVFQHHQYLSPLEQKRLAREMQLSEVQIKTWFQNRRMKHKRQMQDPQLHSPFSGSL
# VENTX [2] = target: T2, VENTX (Homo sapiens, UniProt O95231 78-163)
# T2 sequence: T1 sequence with Q44R
# VENTX [3] = target: T3, VENTX (Homo sapiens, UniProt O95231 78-163, Y115F)
# T3 sequence: T1 sequence with Y38F, Q44R
# HOXA2 [4] = target: HOXA2 (Homo sapiens, UniProt O43364 129-215, R185T)
# HOXA2 [5] = target: HOXA2 (Homo sapiens, UniProt O43364 129-215, R185K)
# HOXA2 [6] = target: HOXA2 (Homo sapiens, UniProt O43364 129-215, Y150S)
# HOXA2 [7] = target: HOXA2 (Homo sapiens, UniProt O43364 129-215)
# HOXB6 [8] = target: HOXB6 (Homo sapiens, UniProt P17509 132-218, K202E)
# HOXB6 [9] = target: HOXB6 (Homo sapiens, UniProt P17509 132-218)
# NKX2-6 [10] = target: T4, NKX2-6 (Homo sapiens, UniProt A6NCS4 118-204)
# T4 sequence: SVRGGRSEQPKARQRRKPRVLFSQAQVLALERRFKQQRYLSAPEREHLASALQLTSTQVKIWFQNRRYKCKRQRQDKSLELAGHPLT
# NKX2-6 [11] = target: T5, NKX2-6 (Homo sapiens, UniProt A6NCS4 118-204, F151L)
# T5 sequence: T4 sequence with F34L
# ALX3 [12] = target: ALX3 (Homo sapiens, UniProt O95076 139-225, N203Q)
# ALX3 [13] = target: ALX3 (Homo sapiens, UniProt O95076 139-225)
# ALX3 [14] = target: ALX3 (Homo sapiens, UniProt O95076 139-225, L168Q)
# ALX3 [15] = target: ALX3 (Homo sapiens, UniProt O95076 139-225, L168V)
# ALX3 [16] = target: ALX3 (Homo sapiens, UniProt O95076 139-225, N203S)
# NKX2-6 [17] = target: T6, NKX2-6 (Homo sapiens, UniProt A6NCS4 118-204, R150C)
# T6 sequence: T4 sequence with R33C
# ALX3 (Homo sapiens, UniProt O95076 139-225, N203Q), sequence (O95076 139-225 N203Q): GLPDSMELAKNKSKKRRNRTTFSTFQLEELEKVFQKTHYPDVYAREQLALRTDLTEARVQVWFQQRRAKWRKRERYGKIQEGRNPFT
# ALX3 (Homo sapiens, UniProt O95076 139-225, N203S), sequence (O95076 139-225 N203S): as the sequence (O95076 139-225 N203Q) above, with Q65S counted along it
# ALX3 (Homo sapiens, UniProt O95076 139-225, L168Q), sequence (O95076 139-225 L168Q): as the sequence (O95076 139-225 N203Q) above, with L30Q, Q65N counted along it
# ALX3 (Homo sapiens, UniProt O95076 139-225), sequence (O95076 139-225): as the sequence (O95076 139-225 N203Q) above, with Q65N counted along it
# HOXB6 (Homo sapiens, UniProt P17509 132-218, K202E), sequence (P17509 132-218 K202E): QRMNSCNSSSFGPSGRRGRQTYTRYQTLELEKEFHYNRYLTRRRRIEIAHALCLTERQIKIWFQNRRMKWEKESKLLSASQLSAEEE
# ALX3 (Homo sapiens, UniProt O95076 139-225, L168V), sequence (O95076 139-225 L168V): as the sequence (O95076 139-225 N203Q) above, with L30V, Q65N counted along it
# HOXB6 (Homo sapiens, UniProt P17509 132-218), sequence (P17509 132-218): as the sequence (P17509 132-218 K202E) above, with E71K counted along it
# HOXA2 (Homo sapiens, UniProt O43364 129-215, R185T), sequence (O43364 129-215 R185T): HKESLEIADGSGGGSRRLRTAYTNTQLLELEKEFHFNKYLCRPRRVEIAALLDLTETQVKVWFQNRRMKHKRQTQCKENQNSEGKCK
# HOXA2 (Homo sapiens, UniProt O43364 129-215, Y150S), sequence (O43364 129-215 Y150S): as the sequence (O43364 129-215 R185T) above, with Y22S, T57R counted along it
# HOXA2 (Homo sapiens, UniProt O43364 129-215, R185K), sequence (O43364 129-215 R185K): as the sequence (O43364 129-215 R185T) above, with T57K counted along it
# HOXA2 (Homo sapiens, UniProt O43364 129-215), sequence (O43364 129-215): as the sequence (O43364 129-215 R185T) above, with T57R counted along it
sequence,measurement,setting,value
ATTATGTC,binding signal,VENTX [1],"10.5 upbm affinity estimate (log intensity, higher = more binding, comparable within an allelic series)"
same,binding signal,VENTX [2],"11 upbm affinity estimate (log intensity, higher = more binding, comparable within an allelic series)"
same,binding signal,VENTX [3],"10.4 upbm affinity estimate (log intensity, higher = more binding, comparable within an allelic series)"
AGGTCAGG,binding signal,VENTX [1],"8.18 upbm affinity estimate (log intensity, higher = more binding, comparable within an allelic series)"
same,binding signal,VENTX [2],"8.14 upbm affinity estimate (log intensity, higher = more binding, comparable within an allelic series)"
same,binding signal,VENTX [3],"8.06 upbm affinity estimate (log intensity, higher = more binding, comparable within an allelic series)"
GGTCGGGA,binding signal,VENTX [1],"8.05 upbm affinity estimate (log intensity, higher = more binding, comparable within an allelic series)"
same,binding signal,VENTX [2],"8.36 upbm affinity estimate (log intensity, higher = more binding, comparable within an allelic series)"
same,binding signal,VENTX [3],"8.02 upbm affinity estimate (log intensity, higher = more binding, comparable within an allelic series)"
AAATTGAT,binding signal,VENTX [1],"10.3 upbm affinity estimate (log intensity, higher = more binding, comparable within an allelic series)"
same,binding signal,VENTX [2],"10.7 upbm affinity estimate (log intensity, higher = more binding, comparable within an allelic series)"
same,binding signal,VENTX [3],"9.99 upbm affinity estimate (log intensity, higher = more binding, comparable within an allelic series)"
GCGGCCCC,binding signal,VENTX [1],"8.15 upbm affinity estimate (log intensity, higher = more binding, comparable within an allelic series)"
same,binding signal,VENTX [2],"8.27 upbm affinity estimate (log intensity, higher = more binding, comparable within an allelic series)"
same,binding signal,VENTX [3],"8.25 upbm affinity estimate (log intensity, higher = more binding, comparable within an allelic series)"
same,binding signal,HOXA2 [4],"6.96 upbm affinity estimate (log intensity, higher = more binding, comparable within an allelic series)"
same,binding signal,HOXA2 [5],"9.93 upbm affinity estimate (log intensity, higher = more binding, comparable within an allelic series)"
same,binding signal,HOXA2 [6],"10.3 upbm affinity estimate (log intensity, higher = more binding, comparable within an allelic series)"
same,binding signal,HOXA2 [7],"7.15 upbm affinity estimate (log intensity, higher = more binding, comparable within an allelic series)"
CAGAGGGC,binding signal,VENTX [1],"8.16 upbm affinity estimate (log intensity, higher = more binding, comparable within an allelic series)"
same,binding signal,VENTX [2],"8.02 upbm affinity estimate (log intensity, higher = more binding, comparable within an allelic series)"
same,binding signal,VENTX [3],"8.12 upbm affinity estimate (log intensity, higher = more binding, comparable within an allelic series)"
same,binding signal,HOXB6 [8],"9.04 upbm affinity estimate (log intensity, higher = more binding, comparable within an allelic series)"
same,binding signal,HOXB6 [9],"9.01 upbm affinity estimate (log intensity, higher = more binding, comparable within an allelic series)"
ACGCCGCC,binding signal,VENTX [1],"8.33 upbm affinity estimate (log intensity, higher = more binding, comparable within an allelic series)"
same,binding signal,VENTX [2],"8.43 upbm affinity estimate (log intensity, higher = more binding, comparable within an allelic series)"
same,binding signal,VENTX [3],"8.35 upbm affinity estimate (log intensity, higher = more binding, comparable within an allelic series)"
same,binding signal,NKX2-6 [10],"9.13 upbm affinity estimate (log intensity, higher = more binding, comparable within an allelic series)"
same,binding signal,NKX2-6 [11],"9.22 upbm affinity estimate (log intensity, higher = more binding, comparable within an allelic series)"
CCTGCTGC,binding signal,VENTX [1],"8.37 upbm affinity estimate (log intensity, higher = more binding, comparable within an allelic series)"
same,binding signal,VENTX [2],"8.45 upbm affinity estimate (log intensity, higher = more binding, comparable within an allelic series)"
same,binding signal,VENTX [3],"8.42 upbm affinity estimate (log intensity, higher = more binding, comparable within an allelic series)"
same,binding signal,HOXB6 [8],"9.18 upbm affinity estimate (log intensity, higher = more binding, comparable within an allelic series)"
same,binding signal,HOXB6 [9],"9.23 upbm affinity estimate (log intensity, higher = more binding, comparable within an allelic series)"
CAGGGGGG,binding signal,VENTX [1],"8.13 upbm affinity estimate (log intensity, higher = more binding, comparable within an allelic series)"
same,binding signal,VENTX [2],"8.11 upbm affinity estimate (log intensity, higher = more binding, comparable within an allelic series)"
same,binding signal,VENTX [3],"8.09 upbm affinity estimate (log intensity, higher = more binding, comparable within an allelic series)"
same,binding signal,ALX3 [12],"7.62 upbm affinity estimate (log intensity, higher = more binding, comparable within an allelic series)"
same,binding signal,ALX3 [13],"7.33 upbm affinity estimate (log intensity, higher = more binding, comparable within an allelic series)"
same,binding signal,ALX3 [14],"7.58 upbm affinity estimate (log intensity, higher = more binding, comparable within an allelic series)"
same,binding signal,ALX3 [15],"7.5 upbm affinity estimate (log intensity, higher = more binding, comparable within an allelic series)"
same,binding signal,ALX3 [16],"7.6 upbm affinity estimate (log intensity, higher = more binding, comparable within an allelic series)"
CCCGACCG,binding signal,VENTX [1],"8.21 upbm affinity estimate (log intensity, higher = more binding, comparable within an allelic series)"
same,binding signal,VENTX [2],"8.16 upbm affinity estimate (log intensity, higher = more binding, comparable within an allelic series)"
same,binding signal,VENTX [3],"8.1 upbm affinity estimate (log intensity, higher = more binding, comparable within an allelic series)"
same,binding signal,NKX2-6 [17],"9.21 upbm affinity estimate (log intensity, higher = more binding, comparable within an allelic series)"
same,binding signal,ALX3 [12],"7.73 upbm affinity estimate (log intensity, higher = more binding, comparable within an allelic series)"
same,binding signal,ALX3 [13],"7.81 upbm affinity estimate (log intensity, higher = more binding, comparable within an allelic series)"
same,binding signal,ALX3 [14],"7.73 upbm affinity estimate (log intensity, higher = more binding, comparable within an allelic series)"
same,binding signal,ALX3 [15],"7.72 upbm affinity estimate (log intensity, higher = more binding, comparable within an allelic series)"
same,binding signal,ALX3 [16],"7.76 upbm affinity estimate (log intensity, higher = more binding, comparable within an allelic series)"
